Assay results from PubChem BioAssay (NCATS).
Inconclusive results are not listed. Active and inactive are the calls of the source. Calls come from the whole dose curve; as a rule, active = well fitted curve in the direction sought with a large enough effect; inconclusive = small, poorly fitted or top-dose-only effect, or another doubt; inactive = no such curve, though single readings can be large; an effect the other way counts as inactive or inconclusive.

What was measured:
[1] = target: Luciferin 4-monooxygenase (Photinus pyralis) (UniProt P08659); assay: Firefly luciferase counterscreen qHTS: Assay Interference Panel against the NCATS CANVASS Library (AID 1347363); details: purified firefly luciferase, luminescence inhibition, 5 min; series mostly up to 57.5 µM
Outline: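 Purified P. pyralis luciferase (0.04 ug/mL, 4x reagent) added to Tris-acetate buffer with 0.013 mM D-luciferin, 0.013 mM ATP and 13.3 mM Mg-acetate; compounds preincubated 15 min, then luminescence read after 5 min, RT.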

[2] = KB-8-5-11 Cancer Cell Toxicity qHTS against the NCATS CANVASS Library (AID 1347364); details: KB-8-5-11 MDR cells viability, CellTiter-Glo, 72 h; series mostly up to 46.1 µM
Outline: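 Terse: KB-8-5-11, 500 cells/well, 72 hr, 37C/5% CO2, 11-pt titration, CellTiter-Glo readout; confirmatory runs ± 1uM tariquidar in medium.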

[3] = qHTS for ATAD5 Agonist screened against the NCATS CANVASS Library (AID 1347367); details: HEK293T ATAD5-luciferase reporter, luminescence, 16 h; series mostly up to 46.1 µM
Outline: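 HEK293T-ATAD5 luc reporter; 2000 cells/well; 5hr settle; cpd 11-pt qHTS; 16hr 37C 5% CO2 dark; viability by CellTiter-Fluor (AFC fluorescence); then luciferase luminescence, 30min RT.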

[4] = MCF7 Cancer Cell Toxicity qHTS against the NCATS CANVASS Library (AID 1347369); details: MCF7 viability, ATP luminescence (CellTiter-Glo), 72 h; series mostly up to 46 µM
Outline: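 Cells seeded at 500/well, then compound pinned. Plates incubated 72 hr at 37C, 5% CO2. CellTiterGlo added; luminescence read.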

[5] = target: Nuclear receptor subfamily 1 group I member 3 (Homo sapiens) (UniProt Q14994); assay: qHTS for Constitutive Androstane Receptor (CAR) Antagonist screened against the NCATS CANVASS Library (AID 1347372); details: HepG2-hCAR-CYP2B6 luciferase, CITCO-stimulated antagonist mode; series mostly up to 46.1 µM
Outline: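 Luminescence readout (ONE-Glo, 30 min RT) of CYP2B6-2.2kb reporter in HepG2-hCAR cells after 24hr, 37C treatment with compound against 50 nM CITCO; CellTiter-Fluor viability read beforehand.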

[6] = target: Nuclear receptor subfamily 1 group I member 3 (Homo sapiens) (UniProt Q14994); assay: qHTS for Constitutive Androstane Receptor (CAR) Agonist screened against the NCATS CANVASS Library (AID 1347373); details: HepG2-hCAR-CYP2B6 luciferase reporter, ONE-Glo luminescence; series mostly up to 46.1 µM
Outline: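 Cells were plated and allowed to attach for 4hr, then dosed with compound in an 11-point series alongside 1.5uM PK11195. After 24hr at 37C, viability was measured fluorometrically and CAR-driven CYP2B6 reporter luminescence was recorded.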

[7] = qHTS for Hypoxia signaling pathway (HIF-1) antagonists against the NCATS CANVASS Library (AID 1347374); details: HRE-bla ME-180 cells, HIF-1 beta-lactamase reporter, CoCl2; series mostly up to 38.3 µM
Outline: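 Antagonism scored as loss of CoCl2-driven (60 uM stock added) HRE beta-lactamase signal, read by CCF4 FRET at 460/530 nm. Compounds were tested in an 11-point series on ME-180 reporter cells for 17 hrs at 37C, with parallel CellTiter-Glo cytotoxicity.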

[8] = 10-beta competent E. coli microbial cell viability qHTS against the NCATS CANVASS Library (AID 1347376); details: E. coli 10-beta viability, BacTiter-Glo ATP luminescence, overnight; series mostly up to 46.1 µM
Outline: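 Bacterial suspension diluted to 0.2 OD was dosed with compounds, 11-point series, then held overnight at 37C. BacTiter-Glo reagent was added, and after 20 min at room temperature ATP-dependent luminescence was measured.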

[9] = qHTS for H2AX Agonists against the NCATS CANVASS Library (AID 1347378); details: CHO-K1 H2AX phosphorylation, HTRF TR-FRET, 3 h; series mostly up to 76.9 µM
Outline: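 CHO-K1, 1000 cells/well, o/n 37C; cpd several conc, 3 hr 37C, 0.76% DMSO; lyse 30 min RT; cryptate anti-pH2AX(S139) + d2 anti-H2AX, 24 hr RT; HTRF 665/620.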

[10] = qHTS for Inflammasome Signaling Inhibitors: IL-1-beta AlphaLISA screen against the NCATS CANVASS Library (AID 1347379); details: THP-1 LPS/ATP, IL-1B AlphaLISA secretion, 16 h; series mostly up to 57.5 µM
Outline: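 Secreted IL-1B from human THP-1 cells quantified by AlphaLISA 16 hr after compound addition (final up to 57.5 uM). A 1 hr compound pretreatment preceded inflammasome activation with 250 ng/mL LPS plus 1.25 mM ATP (final).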

[11] = qHTS for Antimalaria activity screened against the NCATS CANVASS Library (AID 1347380); details: P. falciparum Dd2 growth, SYBR Green fluorescence, 72 h; series mostly up to 28.7 µM
Outline: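 Compounds are titrated over 11 concentrations onto Dd2 parasite cultures (0.3% parasitemia, 2.5% hematocrit). Growth over 72 h at 37C in low oxygen is measured as SYBR Green DNA fluorescence after lysis.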

[12] = Inflammasome Signaling qHTS Counterscreen: IL-1-beta AlphaLISA counterscreen against the NCATS CANVASS Library (AID 1347381); details: Purified IL-1beta AlphaLISA signal interference counterscreen; series mostly up to 57.5 µM
Outline: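 Purified IL-1-beta (4 pg/well) + compound, 11-pt conc. series; acceptor beads 6 ug/mL + biotin-Ab 0.6 nM final, 1 h RT; SA-donor 24 ug/ml final, 30 min dark RT; read ex 680/em 615.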

[13] = Cytotoxicity qHTS for assessment of Hepg2 cells membrane integrity screened against the NCATS CANVASS Library (AID 1347387); details: HepG2 LDH release (CytoTox-ONE) fluorescence, 5 h; series mostly up to 46.1 µM
Outline: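 Cells were seeded at 2000 per well and left overnight to attach. Compounds were pin-transferred to give 0.59 nM - 46 uM in an 11-point series and incubated 5 hr at 37C. CytoTox-ONE reagent was added and, after 10 min at room temperature, fluorescence (ex 560, em 590 nm) was read.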

[14] = qHTS for Activators of p53 Stress Response Pathway screened against the NCATS CANVASS Library (AID 1347388); details: p53RE-bla HCT-116, beta-lactamase reporter, 16 h; series mostly up to 46.1 µM
Outline: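 p53RE-bla HCT-116 cells (4000/well) were pre-incubated for 5 h, then treated with compound (11 points) for 16 h at 37C. After 2 h with CCF4, the 460/530 nm ratio gave reporter activation; CellTiter-Glo measured viability.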

[15] = qHTS assay for small molecule disruptors of mitochondrial membrane potential screened against the NCATS CANVASS Library (AID 1347389); details: HepG2 mitochondrial membrane potential, m-MPI red/green ratio, 1.5 h; series mostly up to 46.1 µM
Outline: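 Mitochondrial depolarization in HepG2 cells is scored as a falling aggregate-to-monomer fluorescence ratio after 1 hr compound exposure and 30 min staining with Mito-MPS dye at 37C, each compound tested as an 11-point titration.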

[16] = Secretion counterscreen for inhibitors of the SERCaMP assay screened against the NCATS CANVASS Library (AID 1347390); details: SH-SY5Y constitutive GLuc secretion, luminescence, 20 h; series mostly up to 76.6 µM
Outline: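 SH-SY5Y-GLuc STOP cells; 4 h attach; cpds 0.001 - 77 uM (qHTS, 11 pts), 20 h 37C/5% CO2; coelenterazine in glow buffer; luminescence, 5 s exposure.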

[17] = qHTS for activators of dead-cell proteases activity screened against the NCATS CANVASS Library (AID 1347392); details: HepG2 cytotoxicity, dead-cell protease luminescence, 5 h; series mostly up to 46.1 µM
Outline: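 HepG2, 2000 cells/well, 18 h attach; cpd 11-pt, 5 h 37C 5% CO2; CytoTox-Glo (AAF-aminoluciferin) 15 min RT; luminescence read.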

[18] = Vero-766 cells viability qHTS against the NCATS CANVASS Library: Counterscreen for Zika virus inhibition assay (AID 1347394); details: Vero 766 viability, CellTiter-Glo luminescence, 72 h; series mostly up to 46.1 µM
Outline: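 Vero 766, no virus; 1000 cells/well; o/n attach; cpd 11-pt; 72 h, 37C, 5% CO2; CTG luminescence; cell-free media wells = 100% inhibition.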

[19] = qHTS for inhibitors of Wild type Zika virus screened against the NCATS CANVASS Library (AID 1347396); details: Vero cells, Zika virus CPE, CellTiter-Glo, 72 h; series mostly up to 45.9 µM
Outline: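 Vero 766 (African green monkey) cells, 1000 per well, attached overnight, then compounds were added in an 11-point series before wild-type Zika virus infection. After 72 h at 37C, cell viability was read as CellTiter Glo luminescence.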

[20] = Viability qHTS for inhibitors of the SERCaMP assay screened against the NCATS CANVASS Library (AID 1347400); details: SH-SY5Y SERCaMP cells viability, CellTiter-Glo, 48 h; series mostly up to 92.2 µM
Outline: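 Seed SH-SY5Y-GLuc SERCaMP MJH297 cells at 1000 per well, incubate 4 h, add compounds across an 11-point range, incubate 48 h at 37C, then add CellTiter-Glo and read luminescence.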

Measured: Potency

Chain of Nuclear receptor subfamily 1 group I member 3 (Homo sapiens) (Q14994 whole entry, looked up): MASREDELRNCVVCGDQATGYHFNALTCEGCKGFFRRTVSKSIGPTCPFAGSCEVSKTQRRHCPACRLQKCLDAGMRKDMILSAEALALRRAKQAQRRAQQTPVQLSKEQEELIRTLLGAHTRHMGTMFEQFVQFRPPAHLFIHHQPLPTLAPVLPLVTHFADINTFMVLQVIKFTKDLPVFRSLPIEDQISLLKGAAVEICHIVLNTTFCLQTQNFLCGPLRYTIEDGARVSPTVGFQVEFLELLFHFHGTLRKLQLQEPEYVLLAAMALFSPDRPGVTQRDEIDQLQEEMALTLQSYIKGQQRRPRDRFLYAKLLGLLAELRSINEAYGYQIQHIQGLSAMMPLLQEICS
Chain of Luciferin 4-monooxygenase (Photinus pyralis) (P08659 whole entry, looked up): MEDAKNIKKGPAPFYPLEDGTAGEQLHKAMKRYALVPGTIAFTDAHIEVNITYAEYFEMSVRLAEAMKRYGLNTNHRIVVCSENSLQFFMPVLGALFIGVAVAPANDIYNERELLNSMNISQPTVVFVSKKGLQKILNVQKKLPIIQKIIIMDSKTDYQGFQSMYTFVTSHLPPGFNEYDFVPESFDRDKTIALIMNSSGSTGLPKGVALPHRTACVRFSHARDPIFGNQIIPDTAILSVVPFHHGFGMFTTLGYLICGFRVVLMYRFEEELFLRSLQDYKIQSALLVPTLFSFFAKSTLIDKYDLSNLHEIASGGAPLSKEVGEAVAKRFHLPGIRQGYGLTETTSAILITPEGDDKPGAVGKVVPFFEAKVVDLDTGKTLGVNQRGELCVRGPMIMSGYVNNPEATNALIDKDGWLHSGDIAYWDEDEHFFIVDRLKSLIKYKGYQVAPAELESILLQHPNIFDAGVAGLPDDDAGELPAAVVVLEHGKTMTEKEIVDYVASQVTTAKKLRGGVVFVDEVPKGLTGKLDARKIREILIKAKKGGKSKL

CN1C(=O)[C@]23CC4C(C)(C)[C@@]5(C[C@@]41CN2CC[C@@]3(C)O)C(=O)Nc1c5ccc2c1OC=CC(C)(C)O2 (stereo not given in full)
inactive: all assays above

C/C=C1/CN2CC[C@]34C(=Nc5ccccc53)[C@@H]2C[C@@H]1[C@H]4C(=O)OC
inactive: all assays above
